Assay results taken from ChEMBL document CHEMBL4296182, “CO-ADD screening of NIH NCI Diversity Set V”.
Potency and affinity values are given separately.

Each compound was assayed on Candida albicans. Settings: 20 µM.
With `CCC(C)n1c(C)cc(=O)n1C(C)CC` (configuration not stated) the Inhibition was -0.29%.
For `CC(C)(C)N1CCC1CN` (configuration not stated), the Inhibition was 3.04%.
For `CCOc1ccc(/C=C2\CCc3ccccc3C2=O)cc1`, the Inhibition was 5.43%.
`Cc1ccc(S(=O)(=O)NC(=O)Nc2nccs2)cc1` was tested, and the Inhibition was 1.46%.
`NC(=O)CCC(C(=O)O)N1C(=O)C2C3CCC(C3)C2C1=O` (configuration not stated) gave an Inhibition of 2.39%.
Compound `Cn1ncc2c(NCc3ccccc3)ncnc21` has an Inhibition of -0.05%.
With `N#CNC(=N)c1ccccc1` the Inhibition was 1.62%.
In the case of `CCOC(=O)/C=C/c1nc(O)c(C)c(C(=O)OCC)n1`, the Inhibition is reported as 0.35%.
Compound `Nc1o[nH]c(=O)c1C1CCCCC1` has an Inhibition of 1.7%.
Work on `CCCCOc1ccc(OC(=O)Nc2cc(Cl)ccc2OC)cc1` yielded an Inhibition of 0.59%.
`O=C(COc1cc(Cl)c(Cl)cc1Cl)Nc1ccc([N+](=O)[O-])cc1Cl` was tested, and the Inhibition was 2.39%.
`NNC(=O)Cc1cc(O)[nH]n1` showed an Inhibition of 1.93%.
`Cc1cccc(Nc2sc(C(=O)c3cc4cc(Cl)ccc4o3)c(N)c2C#N)c1` showed an Inhibition of 0.06%.
`S=C1N(c2ccccc2)CN(C2CCCCC2)CN1c1ccccc1` was tested, and the Inhibition was 3.07%.
With `[O-]/[N+](=C\c1ccccc1)CC1(O)CCCCC1` the Inhibition was 5.54%.
Work on `COc1cc(-c2ccc(Nc3ccccc3C(=O)O)c(OC)c2)ccc1Nc1ccccc1C(=O)O` yielded an Inhibition of -0.13%.
Compound `O[C@@H](c1cc(-c2ccc(C(F)(F)F)cc2)nc(C(F)(F)F)c1)[C@H]1CCCCN1` has an Inhibition of 3.72%.
In the case of `N#Cc1cnn(-c2cccc(Cl)c2)c1-n1cccc1`, the Inhibition is reported as 9.39%.
In the case of `Cc1cccc(C)c1NC(=O)NCc1ccco1`, the Inhibition is reported as 2.89%.
`NC(=O)Oc1cccc(OC(N)=O)c1` showed an Inhibition of 2.21%.
With `COc1ccc(C2OC3=Nc4cc(C)c(C)cc4NC3=C2O)cc1` (configuration not stated) the Inhibition was 1.04%.
`CC1(C)CC(=O)C(CC(=O)c2ccccc2)=C(NNC(=N)N)C1` was tested, and the Inhibition was 5.62%.
